{"source": "PubChem BioAssay (NCATS)", "key": {"[1]": {"experiment": "qHTS for inhibitors of ER calcium dysfunction: SERCaMP assay screened against the NCATS CANVASS Library (AID 1347393)", "procedure,_shortened": "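Thapsigargin-induced ER calcium depletion drives GLuc-SERCaMP secretion from SH-SY5Y cells; compounds given 16 h beforehand were scored by lowered coelenterazine luminescence after 4 h challenge.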"}, "[2]": {"experiment": "Vero-766 cells viability qHTS against the NCATS CANVASS Library: Counterscreen for Zika virus inhibition assay (AID 1347394)", "procedure,_shortened": "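Counterscreen for toxicity: Vero 766 cells exposed 72 h to an 11-point compound series, viability by CellTiter-Glo.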"}, "[3]": {"experiment": "qHTS for inhibitors of Wild type Zika virus screened against the NCATS CANVASS Library (AID 1347396)", "procedure,_shortened": "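Protection against wild-type Zika cytopathic effect is measured in African green monkey Vero 766 cells exposed to an 11-point compound series. Surviving cells are quantified by CellTiter Glo luminescence after 72 h.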"}, "[4]": {"experiment": "Viability qHTS for inhibitors of the SERCaMP assay screened against the NCATS CANVASS Library (AID 1347400)", "procedure,_shortened": "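SH-SY5Y SERCaMP MJH297 cells, 1000/well; 4 h settle, 37C/5% CO2; pin-transferred cpds; 48 h; CellTiter-Glo lum. Pos ctrl bortezomib 0.0001 - 4.6 uM.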"}, "[5]": {"experiment": "Redox Reaction Profiling qHTS: Assay Interference Panel against the NCATS CANVASS Library (AID 1347401)", "procedure,_shortened": "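Cell-free redox surrogate: 5 uM resazurin + 200 uM DTT, 50 mM HEPES pH 7.3/50 mM NaCl; cpds pinned, 11-pt qHTS; Ex525/Em598 read t0 and t=15 min, dark.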"}, "[6]": {"experiment": "qHTS for inhibitors of Rabies Virus screened against the NCATS CANVASS Library (AID 1347402; calls by dose curve)"}, "[7]": {"experiment": "qHTS for inhibitors of adenylyl cyclases using a fission yeast platform: a pilot screen against the NCATS LOPAC library (AID 1347410)", "procedure,_shortened": "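Inhibition of GNAS-stimulated AC9 activity in S. pombe was inferred from derepression of a PKA-repressed fbp1-GFP reporter, measured as cytometric fluorescence after 18 h at 30C with compounds at up to 57 µM.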"}, "[8]": {"experiment": "Validation qHTS assay for inhibitors of Activation Induced Cytidine Deaminase (AID): UDG Counterscreen signal (AID 1347427)", "procedure,_shortened": "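Counterscreen read of UDG activity (2 U/mL, 4/3x) in the FRET deamination format with AID (1 uM, 4/3x), DJC20/DJC23 substrates (250 nM, 4x), 4 h at room temperature. NaOH stop, fluorescence at 560 ex/665 em.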"}, "[9]": {"molecular_target": "Single-stranded DNA cytosine deaminase (Homo sapiens) (UniProt Q9GZX7)", "sequence (Q9GZX7 whole entry, looked up)": "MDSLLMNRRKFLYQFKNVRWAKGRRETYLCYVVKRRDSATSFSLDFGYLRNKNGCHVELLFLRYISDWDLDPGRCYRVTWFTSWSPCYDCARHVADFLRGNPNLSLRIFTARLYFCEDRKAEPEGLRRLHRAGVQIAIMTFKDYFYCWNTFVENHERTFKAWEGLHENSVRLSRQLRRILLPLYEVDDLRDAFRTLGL", "experiment": "Validation qHTS assay for inhibitors of Activation Induced Cytidine Deaminase (AID): AID signal (AID 1347429)", "procedure,_shortened": "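Fluorescence at 540 nm excitation and 590 nm emission reports ssDNA cytosine deamination by AID, with UDG in the same well. Compound-treated reactions ran 4 hr at room temperature with DJC20/DJC23 substrate, followed by 30 min NaOH treatment.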"}, "[10]": {"experiment": "qHTS to identify inhibitors of the type 1 interferon - major histocompatibility complex class I in skeletal muscle: primary screen against the NCATS Mechanism Interrogation Plate v5.0 (MIPE) Libary (AID 1347411)", "procedure,_shortened": "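Luminescence from HiBiT-tagged endogenous HLA-B*08:01 served as the MHC class I read-out. CRISPR-engineered C25cl48 human myoblasts received 4.0 ng/ml IFN-beta plus compound for 24 hrs, with an 11-point, 1:3 series topping at 46 uM final.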"}, "[11]": {"experiment": "Primary qHTS for Huh7 cytotoxicity: counterscreen for inhibitors of MERS-S pseudotyped particle cell entry (AID 1479147; calls by dose curve)"}, "[12]": {"experiment": "Primary qHTS for Vero E6 cytotoxicity: counterscreen for inhibitors of SARS-S pseudo-typed particle cell entry (AID 1479150; calls by dose curve)"}}, "note": "Results filed as inconclusive are left out. Activity calls are given as the source filed them. Unless noted, the call rests on the fitted dose curve; in most records, active means well fitted curve in the direction sought with a large enough effect; inconclusive means small, poorly fitted or top-dose-only effect, or another doubt; inactive means no such curve, though single readings can be large; an effect the other way counts as inactive or inconclusive.", "data": [{"smiles": "NCCc1c[nH]c2ccc(O)cc12", "values": [{"measurement": "outcome", "setting": "[1]", "result": "inactive"}, {"measurement": "outcome", "setting": "[2]", "result": "inactive"}, {"measurement": "outcome", "setting": "[3]", "result": "inactive"}, {"measurement": "outcome", "setting": "[4]", "result": "inactive"}, {"measurement": "outcome", "setting": "[5]", "result": "inactive"}, {"measurement": "outcome", "setting": "[6]", "result": "inactive"}]}, {"smiles": "NCCc1c[nH]c2ccccc12", "values": [{"measurement": "outcome", "setting": "[1]", "result": "inactive"}, {"measurement": "outcome", "setting": "[2]", "result": "inactive"}, {"measurement": "outcome", "setting": "[3]", "result": "inactive"}, {"measurement": "outcome", "setting": "[4]", "result": "inactive"}, {"measurement": "outcome", "setting": "[5]", "result": "inactive"}, {"measurement": "outcome", "setting": "[6]", "result": "inactive"}]}, {"smiles": "NC(N)=NOCCC(N)C(=O)O", "note": "(configuration not stated)", "values": [{"measurement": "outcome", "setting": "[7]", "result": "inactive"}, {"measurement": "outcome", "setting": "[8]", "result": "inactive"}, {"measurement": "outcome", "setting": "[9]", "result": "inactive"}]}, {"smiles": "C[C@@H](N)Cc1cnc[nH]1", "values": [{"measurement": "outcome", "setting": "[7]", "result": "inactive"}, {"measurement": "outcome", "setting": "[8]", "result": "inactive"}, {"measurement": "outcome", "setting": "[9]", "result": "inactive"}]}, {"smiles": "O=c1[nH]c2ccc(Cl)cc2c(N[C@@H]2CN3CCC2CC3)c1-c1nc2ccccc2[nH]1", "values": [{"measurement": "Potency", "setting": "[10]", "result": "4660 nM (active)"}]}, {"smiles": "c1ccc2sc(C3(N4CCCCC4)CCCCC3)cc2c1", "values": [{"measurement": "outcome", "setting": "[7]", "result": "inactive"}, {"measurement": "outcome", "setting": "[8]", "result": "inactive"}, {"measurement": "outcome", "setting": "[9]", "result": "inactive"}]}, {"smiles": "O=C(O)CNC(=O)c1c(O)c2ccccc2n(Cc2ccccc2)c1=O", "values": [{"measurement": "Potency", "setting": "[10]", "result": "inactive"}]}, {"smiles": "C=CCN1CC[C@]23CCCCC2[C@H]1Cc1ccc(O)cc13", "note": "(some centres not stated)", "values": [{"measurement": "outcome", "setting": "[7]", "result": "inactive"}, {"measurement": "outcome", "setting": "[8]", "result": "inactive"}, {"measurement": "outcome", "setting": "[9]", "result": "inactive"}]}, {"smiles": "COc1ccc2c(c[n+](C)c3c4cc5c(cc4ccc23)OCO5)c1OC", "values": [{"measurement": "outcome", "setting": "[7]", "result": "inactive"}, {"measurement": "outcome", "setting": "[9]", "result": "inactive"}]}, {"smiles": "NC(CP(=O)(O)O)C(=O)O", "note": "(configuration not stated)", "values": [{"measurement": "outcome", "setting": "[7]", "result": "inactive"}, {"measurement": "outcome", "setting": "[8]", "result": "inactive"}, {"measurement": "outcome", "setting": "[9]", "result": "inactive"}]}, {"smiles": "O=C(Cc1ccc(Cl)c(Cl)c1)N1CCCCC1CN1CCCC1", "note": "(configuration not stated)", "values": [{"measurement": "outcome", "setting": "[7]", "result": "inactive"}, {"measurement": "outcome", "setting": "[8]", "result": "inactive"}, {"measurement": "outcome", "setting": "[9]", "result": "inactive"}]}, {"smiles": "CN[C@@H]1Cc2cccc3[nH]c(=O)n(c23)C1", "values": [{"measurement": "Potency", "setting": "[10]", "result": "inactive"}]}, {"smiles": "CC(C)NC(C)Cc1ccc(I)cc1", "note": "(configuration not stated)", "values": [{"measurement": "outcome", "setting": "[7]", "result": "inactive"}, {"measurement": "outcome", "setting": "[8]", "result": "inactive"}, {"measurement": "outcome", "setting": "[9]", "result": "inactive"}, {"measurement": "Potency", "setting": "[11]", "result": "inactive"}, {"measurement": "Potency", "setting": "[12]", "result": "inactive"}]}, {"smiles": "COc1ccc(N(C(=O)Oc2c(C)cccc2C)c2ccnc(Nc3ccc(N4CCN(C)CC4)cc3)n2)c(OC)c1", "values": [{"measurement": "Potency", "setting": "[10]", "result": "inactive"}]}, {"smiles": "CC(C)[C@]12O[C@H]1[C@@H]1O[C@]13[C@]1(O[C@H]1C[C@H]1C4=C(CC[C@@]13C)C(=O)OC4)[C@@H]2O", "values": [{"measurement": "Potency", "setting": "[10]", "result": "82.9 nM (active)"}]}]}
